# Experimental data: PubChem BioAssay (Tox21)
# Results filed as inconclusive are left out. Calls of active or inactive are those of the source. Calls follow the shape of the dose curve; as a rule, active = well fitted cell-killing curve with a large enough effect in the repeat runs; inconclusive = weak or mixed curves, or effect the other way; inactive = flat fitted curve, though single readings scatter.
# Assay: qHTS assay to identify small molecule antagonists of the estrogen related receptor signaling pathway with the pleiotropic PPARgamma coactivator (PGC) cell viability counter screen (AID 1224822;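 also: viability read after 17.5 h compound exposure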)
# Settings: ERR/PGC reporter cell line viability counter screen; series mostly up to 92.2 µM; viability change, negative = cytotoxic: at the top concentration
# From the text: National Center for Advancing Translational Sciences [NCATS]
# NIH Chemical Genomics Center [NCGC]
# U.S. Environmental Protection Agency [EPA]
# National Institutes of Environmental Health Sciences [NIEHS]
# National Toxicology Program [NTP]
# U.S. Food and Drug Administration [FDA]
# Estrogen related receptors (ERRs), the first orphan nuclear receptors discovered, play an important role in the control of cellular energy metabolism. ERRs are required for high-energy production in response to the environmental challenges. The pleiotropic PPARgamma coactivator (PGC) is a major partner of ERR and a key regulator in energy homeostasis. Together they have been implicated in the etiology of metabolic disorders such as Type 2 diabetes and metabolic syndrome. ERR-alpha was also identified as an adverse marker for breast cancer progression; ERR-alpha-positive tumors have a poor prognosis. To screen and to identify environmental compounds that perturb the ERR and PGC/ERR signaling pathways could provide valuable information for potential therapeutic or preventive measures in the treatment of metabolic disease. To differentiate true PGC/ERR antagonists or agonist from cytotoxic substances, the assay is multiplexed with cell viability assay.
# Tox21 Assay Protocol Summary:
# The PGC/ERR cells were dispensed at 2,000 cells/5 ul/well in 1536-well white plates using a Multidrop dispenser. After the assay plates were incubated at a 37 C/5% CO2 incubator for 6 hours, 23 nL of compounds dissolved in DMSO, positive and negative controls or DMSO only was transferred to the assay plate by a pin tool. The plates were incubated at 37 C for 17.5 hours. 1 ul/well of CellTiter-Fluor reagent was added into the assay plates using a Flying Reagent Dispenser. After 30 min incubation at 37 C/5% CO2, the fluorescence intensity in the plates was measured using a ViewLux plate reader.
# % is scaled to controls: 0 for no effect and ±100 for the full control effect; potency is read from the fitted curve at half-maximal effect.
SMILES,"viability change, negative = cytotoxic",Potency
O=S(=O)(O)C(F)(F)C(F)(F)C(F)(F)C(F)(F)F,6.31% (inactive),
CC(C)=CCOc1c2occc2cc2ccc(=O)oc12,4.56% [at 46.1 µM] (inactive),
CC(O)(CS(=O)(=O)c1ccc(F)cc1)C(=O)Nc1ccc(C#N)c(C(F)(F)F)c1 (stereo not given),-3.29% [at 46.1 µM] (inactive),
COCCOCCO,-0.129% (inactive),
OCCCBr,8.82% (inactive),
NCC(CC(=O)O)c1ccc(Cl)cc1 (stereo not given),-4.66% [at 46.1 µM] (inactive),
c1cc2ccc3cccc4ccc(c1)c2c34,15% (inactive),
C=CC(=O)NCNC(=O)C=C,1.59% (inactive),
c1ccc(C2CC2)c(OCC2=NCCN2)c1,9.23% [at 46.1 µM] (inactive),
CC(C)(C)C(O)C(Oc1ccc(Cl)cc1)n1cncn1 (stereo not given),-7.01% (inactive),
COc1nn(CSP(=S)(OC)OC)c(=O)s1,1.88% (inactive),
NC(=O)CI,,12.3 µM (active)
CC(C)N(CCC(C(N)=O)(c1ccccc1)c1ccccn1)C(C)C (stereo not given),,inactive
CCCCOC(=O)c1ccccc1C(=O)OCc1ccccc1,-5.88% (inactive),
CC(=O)[C@H]1CC[C@H]2[C@@H]3CC[C@H]4C[C@](C)(O)CC[C@]4(C)[C@H]3CC[C@]12C,11.9% [at 46.1 µM] (inactive),
